Test results published in PubChem BioAssay (NCATS).
Activity calls are given as the source filed them. Entries that show only a call come without a potency. Calls come from the whole dose curve; as a rule, active = well fitted curve in the direction sought with a large enough effect; inconclusive = small, poorly fitted or top-dose-only effect, or another doubt; inactive = no such curve, though single readings can be large or run the other way. Bridge positions count the residues as written; N and C are the ends. Square brackets hold non-standard residues; d marks the D form. Side chains are listed from the residue outwards. Peptide text beside a SMILES is read from it. * marks the point of attachment. Phg(4-OMe) = COc1ccc([C@H](N)C(=O)O)cc1; d(aIle) = CC[C@H](C)[C@@H](N)C(=O)O; d(aThr) = C[C@@H](O)[C@@H](N)C(=O)O; NMeF = CN[C@@H](Cc1ccccc1)C(=O)O; Isobutyryl = CC(C)C(=O)*

Each compound was assayed against Luciferin 4-monooxygenase (Photinus pyralis) (UniProt P08659) (assay: Firefly luciferase counterscreen qHTS: Assay Interference Panel against the NCATS CANVASS Library (AID 1347363)). Settings: purified firefly luciferase, luminescence inhibition, 5 min; series mostly up to 57.5 µM.
Luciferin 4-monooxygenase (Photinus pyralis), sequence (P08659 whole entry, looked up): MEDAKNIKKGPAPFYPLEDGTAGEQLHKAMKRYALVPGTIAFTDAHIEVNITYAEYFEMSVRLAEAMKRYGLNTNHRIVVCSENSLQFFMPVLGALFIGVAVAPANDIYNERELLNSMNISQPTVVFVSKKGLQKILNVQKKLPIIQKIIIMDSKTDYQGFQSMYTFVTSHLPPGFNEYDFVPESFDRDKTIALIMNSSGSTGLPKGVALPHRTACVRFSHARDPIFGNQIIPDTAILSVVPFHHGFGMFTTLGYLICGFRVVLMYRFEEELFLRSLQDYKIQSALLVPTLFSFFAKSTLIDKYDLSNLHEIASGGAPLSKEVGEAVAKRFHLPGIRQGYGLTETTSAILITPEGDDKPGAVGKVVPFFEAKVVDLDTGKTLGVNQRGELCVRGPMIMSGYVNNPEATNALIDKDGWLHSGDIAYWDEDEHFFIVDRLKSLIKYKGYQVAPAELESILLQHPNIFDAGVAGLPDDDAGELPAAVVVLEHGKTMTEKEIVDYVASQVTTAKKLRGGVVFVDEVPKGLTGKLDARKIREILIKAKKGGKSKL
Summary of the method: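 Purified P. pyralis luciferase (0.04 ug/mL, 4x reagent) added to Tris-acetate buffer with 0.013 mM D-luciferin, 0.013 mM ATP and 13.3 mM Mg-acetate; compounds preincubated 15 min, then luminescence read after 5 min, RT.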
For `Cc1occ2c1C(=O)c1c(cc(O)c(O)c1O)C2=O`, the Potency was “inactive”.
In the case of `O=C1CC2OCC=C3CN4C5CC3C2[C@@H]2N1c1ccccc1[C@]52C[C@@H]4C1=C[C@H]2C3CC4N(CC[C@@]45c4ccccc4N(C1=O)[C@@H]25)C/C3=C/CO` (stereo partly drawn), the Potency is reported as “inactive”.
`CCC(=O)CCCCC[C@@H]1NC(=O)[C@H]2CCCCN2C(=O)[C@H](C(C)C)NC(=O)[C@H](Cc2cn(OC)c3ccccc23)NC1=O` was tested, and the Potency was “inactive”.
For `C/C(=C\[C@H](C)C(=O)CCCC1CC(=O)NC(=O)C1)[C@@H]1OC(=O)/C=C/CC/C=C/[C@H](O)[C@@H](O)[C@@H]1C`, the Potency was “inactive”.
In the case of `C/C=C(/C)c1c(Cl)c(O)c(C)c2c1Oc1c(Cl)c(O)c(Cl)c(C)c1C(=O)O2`, the Potency is reported as “inactive”.
In the case of `C=C[C@@]1(C)CC[C@@H]([C@H](C)C(=O)/C=C/C(C)(C)O)O1`, the Potency is reported as “inactive”.
For `C=CC(CCCCC)C1C(=O)NC(=O)C1C(=O)C1C(/C=C/C)C=CC2CC(C(=O)O)CC(C)C21` (stereo not drawn), the Potency was “inactive”.
`C=C1CC[C@@H](O[C@H]2C[C@@](O)([C@H](C)NC(=O)c3[nH]c(C)c(Cl)c3Cl)[C@H](O)[C@@H](C)O2)[C@@H]2C=C[C@H](C)C(/C(O)=C3/C(=O)[C@H](C(C)C)N([C@@H]4O[C@H](C)[C@H](OC(N)=O)[C@H](OC(C)=O)[C@@H]4OC)C3=O)[C@@H]12` (stereo partly drawn) was tested, and the Potency was “inactive”.
In the case of `COc1ccc([C@@H]2CC(=O)c3c(cc(O)c(C/C=C(\C)CCC=C(C)C)c3O)O2)cc1`, the activity change, negative = inhibition is reported as -12.4% [at 11.5 µM] (inactive).
In the case of `O=c1cc(-c2ccc(O)c(O)c2)oc2cc(O[C@@H]3O[C@H](CO)[C@@H](O)[C@H](O)[C@H]3O)cc(O)c12`, the Potency is reported as “inactive”.
`CC[C@H](C)[C@H]1NC(=O)[C@@H](NC(=O)C(C)C)[C@@H](C)OC(=O)[C@H](COC(=O)CNC(C)=O)NC(=O)[C@@H]([C@@H](C)O)NC(=O)[C@H](Cc2ccccc2)N(C)C(=O)[C@H](c2ccc(OC)cc2)NC1=O` (Isobutyryl-T[d(aIle)][Phg(4-OMe)][NMeF][d(aThr)]S([Gly-Ac]); ester 1-C) was tested, and the Potency was “inactive”.
With `C[n+]1cc2cc(C(N)=O)[nH]c3c(=N)c(Cl)c(N)c1c23` the Potency was “inactive”.
With `C/C1=C/[C@@H](C)[C@H](O)[C@@H](O)/C=C/CC/C=C/C(=O)O[C@@H]1[C@H](C)C(=O)CCCC1CC(=O)NC(=O)C1` the Potency was “inactive”.
For `CC(=O)Oc1cc2c(c(OC(C)=O)c1C1CCc3cc(Cl)c(Cl)n31)C(=O)n1c-2cc(Cl)c1Cl` (stereo not drawn), the Potency was “inactive”.
With `COc1ccc2[nH]c3c(c2c1)CCN1C[C@H]2C[C@@H](OC(=O)c4cc(OC)c(OC)c(OC)c4)[C@H](OC)[C@@H](OC)[C@H]2C[C@H]31` the Potency was “inactive”.
In the case of `O[C@H]1c2ccccc2-c2c3c(cc4c2[C@@H]1NCC4)OCO3`, the Potency is reported as “inactive”.
For `CC(C)=CC[C@H]1C[C@@]2(CC=C(C)C)C(=O)[C@](CC=C(C)C)(C(=O)C(C(=O)c3ccccc3)=C2O)C1(C)C`, the Potency was “inactive”.
For `C[C@]12CC[C@]3(C1)[C@H](CC2=O)C[C@@H](OC(=O)c1ccccc1)[C@H]1[C@](C)(C(=O)O)CCC[C@@]13C`, the Potency was “inactive”.
In the case of `CC(=O)O[C@H]1c2ccccc2-c2c3c(cc4c2[C@@H]1N(C(C)=O)CC4)OCO3`, the Potency is reported as “inactive”.
`C=C[C@](Cl)(CBr)CCC=C(C)C` was tested, and the Potency was “inactive”.
In the case of `C=C1CC[C@@H](Br)C(C)(C)[C@]12CC=C(C)C(=O)C2`, the Potency is reported as “inactive”.
`COc1cc2c(cc1OC)[C@@H](c1ccc3c(c1)OCO3)C(C)C(C)C2=O` (stereo partly drawn) was tested, and the Potency was “inactive”.
For `C[C@H]1C=C[C@H]2CCCC[C@@H]2[C@H]1C(=O)[C@H]1CC2=C(C(=O)O)CCN2C1=O`, the Potency was “inactive”.
In the case of `C/C(=C\[C@H](C)C(=O)/C=C/CC1CC(=O)NC(=O)C1)[C@@H]1OC(=O)/C=C/CC/C=C/C[C@@H](O)[C@@H]1C`, the Potency is reported as “inactive”.
With `CC(C)[C@]12CC[C@@]3(C)[C@H](C)CC[C@H](O)[C@@]3(CC1)c1cc3c(cc12)[nH]c1ccccc13` the Potency was “inactive”.
For `C/C=C1/CN2C3CC1C1C=CC(=O)N4c5ccccc5[C@@]3(C[C@@H]2C2=C[C@H]3C5CC6N(CC[C@@]67c6ccccc6N(C2=O)[C@@H]37)C/C5=C/C)[C@H]14` (stereo partly drawn), the Potency was “inactive”.
In the case of `CC(C)=CCC[C@]12c3cc4c(cc3CC[C@@]1(C)[C@H](C)CC[C@@H]2O)[nH]c1ccccc14`, the Potency is reported as “inactive”.
For `Oc1ccc(C2Oc3cc(O)c4c(c3[C@@H]2c2cc(O)cc(O)c2)[C@H]2C(c3ccc(O)cc3)c3c(O)cc5c(c3[C@H]2C4c2ccc(O)cc2)[C@H](c2cc(O)cc(O)c2)C(c2ccc(O)cc2)O5)cc1` (stereo partly drawn), the Potency was “inactive”.
